Records with an inconclusive call do not appear. Activity calls are given as the source filed them. The call rests on the fitted dose curve; in most records, active means well fitted inhibition curve with a large enough effect; inconclusive means small, poorly fitted or top-dose-only effect, or effect the other way; inactive means flat fitted curve, though single readings scatter.
Target: Ubiquitin carboxyl-terminal hydrolase 2 (Homo sapiens) (UniProt O75604)
Test: Ub-rhodamine 110 based assay for inhibitors Ubiquitin-specific Protease USP2a; further: nearly all actives have a fitted effect of over 50% in size
Conditions: USP2a Ub-rhodamine110 cleavage, fluorescence; series mostly up to 38.3 µM; activity change, negative = inhibition: at the top concentration
Outline: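 Kinetic fluorescence (485/531 nm) read each minute over 7 min after adding Ub-Rhod110 (150 nM final) to USP2a (5 nM final). The enzyme had 30 min RT exposure to compounds beforehand in Tris pH 8.0 buffer with CaCl2, CHAPS and beta-ME.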
On the % scale 0 is the no-effect control and ±100 the full control effect; potency means the concentration at half of the fitted maximal effect.

Chain of Ubiquitin carboxyl-terminal hydrolase 2 (Homo sapiens) (O75604 whole entry, looked up): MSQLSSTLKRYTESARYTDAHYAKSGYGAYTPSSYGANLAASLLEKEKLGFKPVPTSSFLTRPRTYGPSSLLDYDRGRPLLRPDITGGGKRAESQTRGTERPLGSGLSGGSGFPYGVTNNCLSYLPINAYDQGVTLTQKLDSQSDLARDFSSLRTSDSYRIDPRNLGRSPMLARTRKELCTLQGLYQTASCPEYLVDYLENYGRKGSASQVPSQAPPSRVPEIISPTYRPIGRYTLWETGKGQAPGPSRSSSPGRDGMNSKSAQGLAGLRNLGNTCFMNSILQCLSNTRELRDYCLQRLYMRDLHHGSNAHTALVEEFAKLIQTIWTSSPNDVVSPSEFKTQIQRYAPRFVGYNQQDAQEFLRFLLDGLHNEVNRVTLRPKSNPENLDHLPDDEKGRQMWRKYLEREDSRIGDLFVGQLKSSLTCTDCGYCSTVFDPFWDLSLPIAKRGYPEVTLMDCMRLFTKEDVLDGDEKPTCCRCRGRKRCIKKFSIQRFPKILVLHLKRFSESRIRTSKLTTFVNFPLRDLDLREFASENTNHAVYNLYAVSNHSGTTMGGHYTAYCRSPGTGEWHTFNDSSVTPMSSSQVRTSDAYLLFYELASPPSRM

How did the “activity change, negative = inhibition” value turn out when `Cc1ccc(C(C)C)c(OCc2nn(CC(=O)c3ccc(OC(F)F)cc3)c3[n+]2CCCCC3)c1` was run?
Its value is -4.28% (inactive).

Which “activity change, negative = inhibition” value does the source give for `COc1cccc(/C=N/n2c(SC)nnc2-c2ccccc2)c1O` here?
Its value is -15.9% (inactive).

With `Nc1cc(=O)[nH]c(SCc2cccc(Cl)c2)n1` as the compound, how does the “activity change, negative = inhibition” value read?
The value was -1.45% (inactive).

For `Cc1ccc(/C=C2/SC(=S)N(c3ccc(S(=O)(=O)Nc4nccs4)cc3)C2=O)cc1`, which Potency is on record?
Its Potency is 3.55 µM (active).

`CCc1cc2c(=O)c(-n3cnc4ccccc43)coc2cc1O` was tested. Which “activity change, negative = inhibition” value did it give?
The value was 3.66% (inactive).

How did the Potency turn out when `Cc1ccc(S(=O)(=O)N2[C@@H](c3ccc(C(C)(C)C)cc3)C(C(=O)O)=CC[C@H]2c2ccc(C(C)C)cc2)cc1` was run?
The Potency was 3.98 µM (active).

With `Cn1c(C(=O)NCCCN2CCN(c3ccccc3F)CC2)cc2c(=O)n(C)c3ccccc3c21` as the compound, how does the “activity change, negative = inhibition” value read?
Its value is -27.2% (inactive).

With `CCOC(=O)c1[nH]c2ccc(OC)cc2c1NC(=O)CCN1CCCC(C)C1` (centres undefined) as the compound, how does the “activity change, negative = inhibition” value read?
Its value is -9.84% (inactive).

How did the “activity change, negative = inhibition” value turn out when `COc1cccc(NC(=O)c2ccccc2-c2nc(-c3cccc(C)c3)no2)c1` was run?
Its value is -16.3% (inactive).

With `Nc1c(C(=O)Nc2ccc3c(c2)OCCO3)nnn1CCc1ccccc1` as the compound, how does the “activity change, negative = inhibition” value read?
The value was 2.3% (inactive).

With `O=c1c2c3nc4ccccc4nc3n(Cc3ccccc3)c2ncn1Cc1ccco1` as the compound, how does the Potency read?
The Potency was 11.2 µM (active).

`CCn1c2ccccc2c2nc3ccccc3nc21` was tested. Which “activity change, negative = inhibition” value did it give?
Its value is -13% (inactive).

For `CCCCCCCCCCOC(=O)Cn1c(COc2ccccc2OC)[n+](C)c2ccccc21`, which “activity change, negative = inhibition” value is on record?
Its value is -13.7% (inactive).

For `COc1cc(/C=C/[N+](=O)[O-])ccc1OCc1cccc(C(=O)O)c1`, which “activity change, negative = inhibition” value is on record?
The value was -20.5% (inactive).

With `COc1cc(C(=O)OC2CCCCC2=O)cc(OC)c1C` (centres undefined) as the compound, how does the Potency read?
Its Potency is 11.2 µM (active).

For `C=CCn1c(O)c(C(CC)=NCCN2CCOCC2)c(=O)[nH]c1=O`, which “activity change, negative = inhibition” value is on record?
Its value is -2.11% (inactive).

How did the “activity change, negative = inhibition” value turn out when `COCCn1c(SCC(=O)Nc2cc(C)on2)nnc1-c1ccccc1` was run?
Its value is -6.78% (inactive).

Which “activity change, negative = inhibition” value does the source give for `c1ccc(Nc2c3c(nc4ncnn24)CCC3)cc1` here?
The value was -0.0764% (inactive).

`O/N=C/c1ccccc1OCc1ccccc1F` was tested. Which “activity change, negative = inhibition” value did it give?
Its value is -7.11% (inactive).

How did the “activity change, negative = inhibition” value turn out when `Cc1ccccc1OCc1nc2ccccc2c(=O)n1N` was run?
Its value is -11.7% (inactive).

With `O=C(O)c1cc(N2N=C(C(F)(F)F)/C(=C/C=C/c3ccco3)C2=O)ccc1Cl` as the compound, how does the Potency read?
Its Potency is 7.08 µM (active).

With `CCC(C(=O)NCc1ccccc1OC)n1nc(C)n2c(cc3occc32)c1=O` (centres undefined) as the compound, how does the “activity change, negative = inhibition” value read?
Its value is -4.2% (inactive).

Which Potency does the source give for `CCN(CC)S(=O)(=O)c1ccc(-c2nnc(SCC(=O)Nc3ccc4c(c3)OCO4)o2)cc1` here?
The Potency was 10 µM (active).

Which “activity change, negative = inhibition” value does the source give for `O=S(=O)(NC1CCSc2ccccc21)c1ccccc1` (centres undefined) here?
Its value is -10.3% (inactive).

How did the “activity change, negative = inhibition” value turn out when `C=CC#CC[N+]1(CC#Cc2ccccc2)CCOCC1` was run?
The value was -18.5% (inactive).

How did the “activity change, negative = inhibition” value turn out when `CN1CCN(Cc2c(O)ccc3c(=O)c(Oc4ccccc4Cl)c(C(F)(F)F)oc23)CC1` was run?
Its value is 3.93% (inactive).

How did the “activity change, negative = inhibition” value turn out when `Cc1ccc2nc(NCCCNC(=O)c3cnccn3)c(C#N)cc2c1` was run?
The value was -11.9% (inactive).

`O=c1cc(CO)oc(CN2CCN(Cc3ccccc3)CC2)c1O` was tested. Which “activity change, negative = inhibition” value did it give?
The value was -1.31% (inactive).

How did the Potency turn out when `CCOc1cc(/C=C2\C(=O)N(c3nc(-c4ccc(Br)cc4)cs3)N=C2c2ccccc2)ccc1O` was run?
The Potency was 3.16 µM (active).

How did the “activity change, negative = inhibition” value turn out when `CCCNC(=O)CS(=O)Cc1nc(-c2ccccc2C)oc1C` (centres undefined) was run?
The value was -6.47% (inactive).

Which “activity change, negative = inhibition” value does the source give for `CC1=NN(C(=O)c2csc(C)c2C)C(O)(C(F)(F)F)C1` (centres undefined) here?
Its value is -1.72% (inactive).

`COc1ccc(S(=O)(=O)NCCSCc2ccco2)cc1OC` was tested. Which Potency did it give?
The Potency was 10 µM (active).

`CCOC(=O)CN1C(=O)S/C(=C/c2ccc(O)c([N+](=O)[O-])c2)C1=O` was tested. Which “activity change, negative = inhibition” value did it give?
The value was -15% (inactive).

How did the “activity change, negative = inhibition” value turn out when `CCOC(=O)N1CCN(C(=O)CN(c2ccc(C)c(C)c2)S(=O)(=O)c2ccccc2)CC1` was run?
The value was -0.973% (inactive).

Which “activity change, negative = inhibition” value does the source give for `Fc1ccc(-c2nnn(Cc3nc4ccccc4s3)n2)cc1` here?
Its value is -19.1% (inactive).

`FC(F)Sc1ccc(NC(=S)NC2CCCCC2)cc1` was tested. Which “activity change, negative = inhibition” value did it give?
The value was -3% (inactive).

`Cc1ccc(SCC(=O)NCC(C)C)cc1` was tested. Which “activity change, negative = inhibition” value did it give?
The value was -0.9% (inactive).

Which “activity change, negative = inhibition” value does the source give for `COc1ccc2cc(CN(C(=O)Nc3ccccc3)C3CCCC3)c(=O)[nH]c2c1` here?
The value was -11.7% (inactive).

For `Cc1ccc(NC(=O)CN2C(=O)N/C(=C/c3ccco3)C2=O)cc1`, which Potency is on record?
The Potency was 3.98 µM (active).
